# Reference: ChEMBL document CHEMBL3988442, “University of Dundee, Small-Polar-MMV Screening Library” (2021)
# Key:
# [1] = molecular target: T1, Aspartate--tRNA(Asp/Asn) ligase (Mycobacterium tuberculosis (strain ATCC 25618 / H37Rv)) (UniProt P9WFW3); test: Assay for Asp RNA synthetase-1 from Mycobacterium tuberculosis; type: functional; set-up: scale not given: direction of the effect not stated beside the values; settings: 30 µM; further: in the data most compounds retested in dose-response had high values
# T1 sequence (whole entry): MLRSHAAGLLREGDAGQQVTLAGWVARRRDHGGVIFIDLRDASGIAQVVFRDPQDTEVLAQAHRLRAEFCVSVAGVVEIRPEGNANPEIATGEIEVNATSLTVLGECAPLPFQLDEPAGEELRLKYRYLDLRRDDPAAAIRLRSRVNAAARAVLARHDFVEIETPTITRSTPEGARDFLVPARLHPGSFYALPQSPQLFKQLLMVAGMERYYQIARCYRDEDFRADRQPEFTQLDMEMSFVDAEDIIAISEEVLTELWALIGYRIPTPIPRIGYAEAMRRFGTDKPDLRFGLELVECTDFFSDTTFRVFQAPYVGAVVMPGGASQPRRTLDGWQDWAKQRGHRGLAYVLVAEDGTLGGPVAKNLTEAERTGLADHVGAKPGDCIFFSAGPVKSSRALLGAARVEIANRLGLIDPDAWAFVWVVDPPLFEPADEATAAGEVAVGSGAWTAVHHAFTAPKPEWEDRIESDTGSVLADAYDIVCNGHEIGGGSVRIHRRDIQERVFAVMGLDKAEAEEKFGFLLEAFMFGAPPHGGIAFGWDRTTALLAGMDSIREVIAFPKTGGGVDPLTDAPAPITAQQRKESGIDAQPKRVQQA
# [2] = molecular target: Shiga toxin 2 (Escherichia coli O157:H7) (UniProt P09385+P09386); test: E. coli 0.157:H7 Shiga Toxin SOP - stx2 screening assay; type: functional; set-up: scale not given: direction of the effect not stated beside the values; settings: 30 µM
SMILES,Percent Effect [1],Percent Effect [2]
Cc1nn(CC(=O)N2CCN(c3ccccc3F)CC2)c(C)c1Cl,8.8%,-39.1%
O=C(CCCc1ccc(F)cc1)N1C[C@@H](CN2CCOCC2)[C@@H](CO)C1,5.03%,-6.96%
CC(=O)N1CC(=O)N(c2ccccc2)CC12CCN(Cc1nccs1)C2 (configuration not stated),7.34%,-17.5%
O=C(NCN1CCc2ccccc2C1)c1cnccn1,8.37%,-18.9%
CSCCNC(=O)c1ccc(OC2CCN(CC(C)(C)C)CC2)c(Cl)c1,1.62%,-38.1%
CC(C)c1nccn1C1CCCN(C(=O)c2cnn(C)c2C2CC2)C1 (configuration not stated),-1.74%,28.9%
c1cc2n(n1)CC(CNCc1ccc(OC3CCCCC3)nc1)CN2 (configuration not stated),-3.37%,-39.3%
CN1CCC/C1=N\S(=O)(=O)c1ccc(NC(=O)c2ccc(F)cc2)cc1,4.61%,-109%
CC(C)OCc1ncn2c1CN(Cc1ccc(F)cc1)CCC2,-1.67%,3.71%
O=c1nc(CNc2ccccc2)[nH]n1Cc1ccccc1,3.89%,2.45%
Cc1ccc(C(=O)N2CCC3(CC2)CC(N2CCOCC2)C3)cc1,-1.52%,3.95%
COC(=O)c1ccc(C(=O)NS(=O)(=O)c2cncc(Br)c2)cc1,-0.323%,8.86%
Cn1ncc2c1NC(=O)CC2c1ccc(Cl)cc1Cl (configuration not stated),5.72%,-26.2%
Fc1cnc(N2CCOCC3(CCCN(c4nncs4)C3)C2)nc1 (configuration not stated),-3.89%,6.61%
CC1CCN(S(=O)(=O)NCCCn2cncn2)CC1,-2.66%,-6.63%
O=C1NC(c2ccccc2)=N[C@@]12CC[C@@H]1CN(Cc3ccco3)C[C@@H]12,3.61%,-16.5%
O=C(NCc1ccc(-c2ccn[nH]2)cc1)N1CCC(N2CCCC2)C1 (configuration not stated),-3.65%,9.65%
CN(C)C[C@H]1OC[C@@H]2CCN(C(=O)c3ccco3)C[C@@H]21,-2.13%,-9.03%
COc1c(CNC2CCN(C(C)(C)C)CC2)c(C(C)C)nn1C,-0.618%,30.9%
Fc1cccc(CN2CCC(c3n[nH]c4ncccc34)CC2)c1F,-3.17%,-6.18%
O=C(CCc1ccccc1F)NS(=O)(=O)c1ccc2c(c1)OCCCO2,2.29%,-13.9%
O=C(Cc1cccnc1)N1CCC2(CC1)CCN(C1CCOCC1)C2,1.28%,-40.8%
Fc1cccc(N2CCCC3(CN(Cc4ccncc4)CCO3)C2)c1 (configuration not stated),5.63%,-4.22%

SMILES,Percent Effect [1],Percent Effect [2]
O=C(COCc1ccccc1)N1CCCC(n2cncn2)C1 (configuration not stated),-3.66%,22.6%
N#CCCN(C(=O)CN1CCCC1Cc1ccccc1)c1ccccc1 (configuration not stated),2.91%,27.4%
CSCCCNC(=O)Nc1cccc(-c2nccn2C)c1,-3.93%,-93.1%
Cn1ccnc1CN(CCCO)C1CCCc2ccccc21 (configuration not stated),3.32%,8.83%
CN(C)CCOCC1CN(Cc2ccsc2)Cc2ccnn2C1 (configuration not stated),-0.625%,3.55%
CNc1cncc(C2CCCN2C(=O)c2ccc3oc(=O)n(C)c3c2)n1 (configuration not stated),5.14%,3.86%
CCCc1nc(C(=O)N2CCCn3nc(CCC(=O)O)cc3C2)cs1,-2.6%,15.5%
CC(C)Oc1cccc(CNC(=O)NC(C)(C(=O)O)c2ccco2)c1 (configuration not stated),1.32%,25.1%
Cn1cccc1-c1cc(C(=O)N2CCCC2c2cccnc2)[nH]n1 (configuration not stated),2.57%,4.82%
O=C1NC2(CCN(Cc3cccnc3)CC2)CC1c1ccncc1 (configuration not stated),7.31%,-19.6%
O=C(C1CCCc2[nH]ncc21)N1CCCCCC1 (configuration not stated),-0.324%,1.51%
CCc1n[nH]c(C2CN(C(=O)c3nc(C)ncc3Cl)CCO2)n1 (configuration not stated),0%,-0.974%
Cc1cc(C)c2cc(CNCc3ccccc3)c3nn(C)c(=O)n3c2c1,-2.43%,-0.711%
CN(CC(=O)N1CCCC1Cn1cccn1)C1CC1 (configuration not stated),-2.14%,12.6%
O=C(c1cc(=O)[nH]c(=O)[nH]1)N1CCCCC1c1nc2cc(F)ccc2[nH]1 (configuration not stated),-0.139%,9.59%
CC(C)c1nc(N2CC(N3CCCCC3C)C2)c2cnn(C)c2n1 (configuration not stated),-2.71%,-37.8%
O=C1C(NCc2nnc3n2CCCC3)CCN1CC(F)(F)F (configuration not stated),-0.389%,1.91%
COc1ccc(CN(Cc2cncn2C)CC2CCCO2)c(OC)c1 (configuration not stated),7.91%,11.4%
NCC(c1ccccc1)N1CCc2sccc2C1 (configuration not stated),-4.25%,-7.32%
O=C1CCC2(CCN(Cc3cc(F)cc(F)c3)CC2)CN1CCO,-0.529%,6.69%
CCCNC(=O)c1sccc1N(C)S(=O)(=O)c1ccc(Cl)cc1,12.9%,-24.4%
COCc1cccc(CNC(=O)CN2CCCC2c2noc(C)n2)c1 (configuration not stated),-0.723%,14.4%
Cc1c(F)cc(C(=O)O)cc1S(=O)(=O)Nc1ccc2c(c1)OCCO2,2.32%,10.9%
